In all, about 5,500 compounds went through this assay and about 2,000 (36%) were called active. About 18% were inconclusive and are not listed. No stated cut-off is given here; in the data, active means normalized growth mostly below about 0.91 (no sharp cut-off); inconclusive means no clear call, values can overlap the other calls; inactive means mostly above about 0.92. The list shows a part of the results.
Assay: chemical genetic growth profiling, strain panel (AID 1159580);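 further: tested at 20 µM; growth read once vehicle control cultures reached saturation at 30 °C; 1 = growth at the plate median or of vehicle wells; lower values mean less growth of the strain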
Details: growth OD

Measured: normalized growth

O=C(O)CCCCC1SCC2NC(=O)NC21 (centres undefined)
inactive: S. cerevisiae deletion strains, locus YJL187C, strain SWE1, hits give low values 0.991 | S. cerevisiae deletion strains, locus YJR043C, strain POL32, hits give low values 0.971 | S. cerevisiae deletion strains, locus YJR066W, strain TOR1, hits give low values 0.983 | S. cerevisiae deletion strains, locus YKL009W, strain mrt4, hits give low values 0.994 | S. cerevisiae deletion strains, locus YKL068W, hits give low values 1.01 | S. cerevisiae deletion strains, locus YKL085W, strain MDH1 (second series), hits give low values 1.01 | S. cerevisiae deletion strains, locus YKL085W, strain MDH1, hits give low values 1.01 | S. cerevisiae deletion strains, locus YKL160W, strain elf1, hits give low values 1 | S. cerevisiae deletion strains, locus YKL190W, strain CNB1, hits give low values 1.03 | S. cerevisiae deletion strains, locus YKR001C, strain vps1, hits give low values 1 | S. cerevisiae deletion strains, locus YKR026C, strain gcn3, hits give low values 0.982 | S. cerevisiae deletion strains, locus YKR091W, strain srl3, hits give low values 0.992 | S. cerevisiae deletion strains, locus YLL001W, strain dnm1, hits give low values 0.989 | S. cerevisiae deletion strains, locus YLL026W, hits give low values 0.982 | S. cerevisiae deletion strains, locus YLL041C, strain sdh2, hits give low values 0.977 | S. cerevisiae deletion strains, locus YLR027C, strain aat2, hits give low values 0.994 | S. cerevisiae deletion strains, locus YLR039C, strain RIC1, hits give low values 1.06 | S. cerevisiae deletion strains, locus YLR058C, strain SHM2, hits give low values 1.01 | S. cerevisiae deletion strains, locus YLR102C, strain apc9, hits give low values 0.998 | S. cerevisiae deletion strains, locus YLR113W, strain HOG1, hits give low values 0.991 | S. cerevisiae deletion strains, locus YLR221C, strain rsa3, hits give low values 1.01 | S. cerevisiae deletion strains, locus YLR258W, strain gsy2, hits give low values 0.995 | S. cerevisiae deletion strains, locus YLR262C, strain YPT6 (second series), hits give low values 0.992 | S. cerevisiae deletion strains, locus YLR262C, strain YPT6, hits give low values 1.02 | S. cerevisiae deletion strains, locus YLR268W, strain sec22, hits give low values 0.99 | S. cerevisiae deletion strains, locus YLR320W, strain mms22, hits give low values 0.999 | S. cerevisiae deletion strains, locus YLR330W, strain CHS5, hits give low values 1.01 | S. cerevisiae deletion strains, locus YLR342W, strain FKS1 (second series), hits give low values 1 | S. cerevisiae deletion strains, locus YLR342W, strain FKS1, hits give low values 0.972 | S. cerevisiae deletion strains, locus YLR357W, strain rsc2, hits give low values 0.962 | S. cerevisiae deletion strains, locus YLR370C, strain arc18, hits give low values 0.998 | S. cerevisiae deletion strains, locus YLR371W, strain rom2, hits give low values 1.02 | S. cerevisiae deletion strains, locus YLR384C, strain iki3, hits give low values 0.985 | S. cerevisiae deletion strains, locus YLR418C, strain cdc73, hits give low values 1.02 | S. cerevisiae deletion strains, locus YML016C, strain PPZ1, hits give low values 1.01 | S. cerevisiae deletion strains, locus YML032C, strain rad52, hits give low values 0.983 | S. cerevisiae deletion strains, locus YML120C, strain ndi1, hits give low values 0.976 | S. cerevisiae deletion strains, locus YML124C, strain tub3, hits give low values 0.996 | S. cerevisiae deletion strains, locus YMR058W, strain fet3, hits give low values 0.984 | S. cerevisiae deletion strains, locus YMR078C, strain ctf18, hits give low values 1.02 | S. cerevisiae deletion strains, locus YMR125W, strain sto1, hits give low values 0.989 | S. cerevisiae deletion strains, locus YMR129W, hits give low values 0.997 | S. cerevisiae deletion strains, locus YMR205C, strain PFK2, hits give low values 1 | S. cerevisiae deletion strains, locus YMR223W, strain ubp8, hits give low values 1 | S. cerevisiae deletion strains, locus YMR231W, strain pep5, hits give low values 0.997 | S. cerevisiae deletion strains, locus YMR307W, strain GAS1, hits give low values 1.01 | S. cerevisiae deletion strains, locus YNL067W, strain RPL9B, hits give low values 1 | S. cerevisiae deletion strains, locus YNL071W, strain lat1, hits give low values 0.979 | S. cerevisiae deletion strains, locus YNL183C, strain NPR1, hits give low values 0.984 | S. cerevisiae deletion strains, locus YNL209W, strain ssb2, hits give low values 0.995 | S. cerevisiae deletion strains, locus YNL233W, strain BNI4, hits give low values 0.99 | S. cerevisiae deletion strains, locus YNL248C, strain rpa49, hits give low values 0.982 | S. cerevisiae deletion strains, locus YNL250W, strain rad50, hits give low values 1.01 | S. cerevisiae deletion strains, locus YNL271C, strain bni1, hits give low values 0.996 | S. cerevisiae deletion strains, locus YNL298W, strain CLA4, hits give low values 1 | S. cerevisiae deletion strains, locus YNL307C, strain MCK1, hits give low values 0.997 | S. cerevisiae deletion strains, locus YNL322C, strain KRE1 (second series), hits give low values 0.973 | S. cerevisiae deletion strains, locus YNR049C, strain mso1, hits give low values 0.978 | S. cerevisiae deletion strains, locus YNR052C, strain pop2, hits give low values 0.996 | S. cerevisiae deletion strains, locus YOL006C, strain TOP1, hits give low values 1.09 | S. cerevisiae deletion strains, locus YOL012C, strain htz1 1.05 | S. cerevisiae deletion strains, locus YOL147C, strain pex11, hits give low values 1 | S. cerevisiae deletion strains, locus YOR001W, strain rrp6, hits give low values 0.987 | S. cerevisiae deletion strains, locus YOR061W, strain CKA2, hits give low values 1 | S. cerevisiae deletion strains, locus YOR069W, strain VPS5, hits give low values 1.01 | S. cerevisiae deletion strains, locus YOR070C, strain gyp1, hits give low values 1 | S. cerevisiae deletion strains, locus YOR080W, strain dia2, hits give low values 0.978 | S. cerevisiae deletion strains, locus YOR083W, strain WHI5, hits give low values 0.992 | S. cerevisiae deletion strains, locus YOR106W, strain vam3, hits give low values 0.975 | S. cerevisiae deletion strains, locus YOR136W, strain idh2, hits give low values 0.986 | S. cerevisiae deletion strains, locus YOR144C, strain elg1, hits give low values 0.988 | S. cerevisiae deletion strains, locus YOR184W, strain ser1, hits give low values 0.956 | S. cerevisiae deletion strains, locus YOR231W, strain MKK1, hits give low values 1.01 | S. cerevisiae deletion strains, locus YOR265W, strain rbl2, hits give low values 1.01 | S. cerevisiae deletion strains, locus YOR270C, strain vph1, hits give low values 1.01 | S. cerevisiae deletion strains, locus YOR290C, strain snf2, hits give low values 0.977 | S. cerevisiae deletion strains, locus YOR316C, strain cot1, hits give low values 1 | S. cerevisiae deletion strains, locus YPL051W, strain arl3, hits give low values 1.01 | S. cerevisiae deletion strains, locus YPL078C, strain atp4, hits give low values 0.955 | S. cerevisiae deletion strains, locus YPL106C, strain sse1, hits give low values 0.994 | S. cerevisiae deletion strains, locus YPL240C, strain hsp82, hits give low values 0.98 | S. cerevisiae deletion strains, locus YPL241C, strain CIN2, hits give low values 1.01 | S. cerevisiae deletion strains, locus YPL256C, strain CLN2, hits give low values 1 | S. cerevisiae deletion strains, locus YPR119W, strain clb2, hits give low values 0.992 | S. cerevisiae deletion strains, locus YPR141C, strain kar3, hits give low values 1.01 | S. cerevisiae deletion strains, locus YPR163C, strain tif3, hits give low values 1.01 | S. cerevisiae deletion strains, locus YPR167C, strain met16, hits give low values 1 | S. cerevisiae deletion strains, strain wtn01, hits give low values 0.992 | S. cerevisiae strains, strain wild type, hits give low values 1.01

— PubChem BioAssay AID1159580 (chemical genetic matrix, 2015)
